Values joined by “and” are separate entries in the source; they are usually repeats but may differ in a detail not shown here. Equal values may be shown once. About 83,000 compounds went through this panel and 20% of them were active in at least one assay; those are over-represented in the sample as a whole.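 Step 1: grow cells in 96-well plates. Step 2: add test compound at a single concentration. Step 3: incubate 48 h. Step 4: record percent growth.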 Unmarked numbers belong to inactive results. Active and inactive are the calls of the source. The calls were made as follows: active = growth percent below 10; inactive = the rest.

This is an account of results in PubChem BioAssay (NCI).

The test system of the test is MDA-MB-468 breast. In words: NCI-60 one-dose screen, 48 h (100 = growth as untreated, 0 = no growth, -100 = all killed). The note with it: 10 µM unless noted.
Take `COc1cc(-c2nc(SCCC(C)C)nc(Nc3ccccc3Cl)c2C#N)cc(OC)c1OC`: the growth was 108%.

`CC1=C(C)C(=O)C(Nc2ccc3c(c2)OCO3)=C(Br)C1=O`: the growth is 36.3%.

As to `CN1C(=O)N(C)C2Nn3c(s/c(=C\c4ccccn4)c3=O)=NC21` (centres undefined), the growth is 95.6%. For `CCCCNC(=O)c1cc([N+](=O)[O-])cc(C2CCCCC2)c1O`, the growth was -1.64% (active). To `O=S(=O)(Cc1ccccc1)c1nc2ccccc2s1` belongs 76.8%. To `CC(=O)Oc1ccc(N2C(=O)C(Cl)=C(Nc3cccc(C(F)(F)F)c3)C2=O)cc1` belongs 96.1%; to `CCOC(=O)c1ccc(NC2=CC(=O)C(C)=C(C)C2=O)cc1`, 13.8%; to `CCCCCCCOc1cccc(/C=C2/C(=O)N=C3SCCCN32)c1`, 56.8%.

`COc1ccc2c(c1)[nH]c(=O)c1c3cc(OC)ccc3cn21`: the growth is 5.66% (active).

For the compound `COc1cc(C2C3=C(COC3=O)Nc3cc4c(cc32)OCO4)cc2c1OCO2` (centres undefined), the growth is -10.3% (active). As for `CCN(CCCOc1ccc2c(Nc3cc(CC(=O)Nc4cccc(F)c4)[nH]n3)ncnc2c1)CCOP(=O)(O)O`, the figure is 67.6%. As for `Cc1ccc(NC(=O)Cc2ccc(/C=C/C(=O)c3ncc[nH]3)cc2)cc1`, the figure is -0.436% (active); as for `Cc1ccc(Nc2nc(N)nc(N)c2N=O)cc1Cl`, 40%; as for `C=C1C(=O)O[C@H]2[C@H]1CC/C(COC(=O)NCc1cc(OC)c(OC)c(OC)c1)=C\CC[C@@]1(C)O[C@@H]21`, 35.4%.

As for `Cc1n(Cc2ccc3ccccc3c2)c2ccccc2[n+]1Cc1ccc2ccccc2c1`, the growth was -60.8% (active). Regarding `CS(=O)(=O)c1ccc2c(c1)c1c(n2S(=O)(=O)c2ccc(Cl)cc2)CCCC1`, the growth was 42.3%.

On to `Cc1ccc(Nc2nc(-c3cc(O)c(C)c(C)c3O)cs2)cc1`, for which the growth was 44.5%. On to `O=C1NC(=O)C2C(=O)NC(=O)C1C21CCc2ccccc21` (centres undefined), for which the growth was 101%. On to `O=C(Nc1ccc(Br)cc1F)c1cc(Br)ccc1O`, for which the growth is -13.6% (active). As for `O=C(Nc1ccc(-n2cc(-c3ccncc3)c(-c3ccc(Cl)c(O)c3)n2)cc1)c1cc(Cl)cc(Cl)c1`, the figure is 57.6%; as for `O=c1sc2ncnc3ncn1c32`, 8.83% (active); as for `COc1cccc(/C=N\Nc2ccc([N+](=O)[O-])cn2)c1O`, 26.4%. To `CC[n+]1ccc2c(c1)C(=O)c1nccc3c1c-2nc1ccccc13` belongs -52.3% (active).

For the compound `CCSc1nc(-c2cccs2)n2nc(-c3ccco3)cc2n1`, the growth was -37.1% (active).

For `COc1cc(/C=N/n2cnc3oc(-c4ccccc4)cc3c2=N)cc(CN2CCN(C)CC2)c1O`, the growth was 91.9%. To `C=C1CCC2C3(C)COC(c4ccccc4Br)OC3CCC2(C)C1C/C=C1/C(=O)OCC1OC(C)=O` (centres undefined) belongs -34.3% (active). As for `CCC(C)(O)c1ccc(C)cc1` (centres undefined), the figure is 110%; as for `CCn1c(SCC(=O)Nc2cc(C(F)(F)F)ccc2Cl)nc2ccccc2c1=O`, 50.3%. Consider `CCCCCOC(=O)Nc1nc(=O)n(C2O[C@H](C)[C@@H](O)[C@H]2O)cc1F` (some centres undefined), for which the growth is 99.1%.

Regarding `Cn1c(COC(=O)NCCn2ccnc2)nc2c(N3CCOCC3)nc(-c3ccccc3)nc21`, the growth is -64.1% (active). To `COc1cc(NC(=O)c2cc(O)c(CC=C(C)C)c(O)c2)cc2c1O[C@]1(C)CC[C@@H](O)C(C)(C)[C@H]1C2` belongs 30.8%; to `COc1cc(OC)c(NC(=O)n2ncc3cc(Nc4ncnc5ccccc45)ccc32)cc1Cl`, -5.26% (active). Turning to `CNC(=O)c1cc(Oc2ccc3nc(NC(=O)c4cccc(OC(F)(F)F)c4)sc3c2)ccn1`, the growth was 46%.

With `COc1ccc(C(O)c2cc3c(N)c(C(=O)Nc4ccc(Br)cc4)sc3nc2C)cc1` (centres undefined), the growth is -0.733% (active). To `O=CC(O)C(O)C(O)CO` (centres undefined) belongs 104% and 102%. As for `COc1cc(C(=O)/C=C/c2cccnc2Nc2ccc(Cl)cc2)cc(OC)c1OC`, the figure is -80.1% (active).

As for `COc1ccc(Cn2cc3c(c2-c2cc(OC)c(OC)c(OC)c2)CCCc2cnoc2-3)cc1N`, the growth is 46.7%. As for `CC1NC(=O)NC1CCCCCC(=O)O` (centres undefined), the figure is 101%; as for `O=C(O)C1CSCN1` (centres undefined), 114% and 95.5%.
